Several values for one entry are separate records, joined by “and”; a condition that tells them apart may be missing. Equal entries are not always repeated. This is part of a sample that, as a whole, favours compounds with a hit. Of some 79,000 tested, about 15% had one in any assay. Some structures have more than one record in an assay (separate samples or runs), and their calls can disagree. Activity calls are given as the source filed them. Cut-off read from the data, not from the text of the source: active = growth inhibition above about 70%; inactive = the rest. Starred links: 1 amine or outer side, 2 acyl side, 3 side chain; linkers in the order of their positions; H or OH if unused. Positions of bridges follow the written chain, without caps; N, C: chain ends. Non-standard residues stand in square brackets, D forms with d. Residues, ends and D or L forms follow the SMILES beside them. Chains are numbered I, II in the order given. Actinocin(9to1) = Cc1c2oc3c(C)ccc(C(=O)[*:1])c3nc-2c(C(=O)[*:2])c(N)c1=O; aThr = C[C@H](O)[C@H](N)C(=O)O; NMeV = CN[C@H](C(=O)O)C(C)C; Sar = CNCC(=O)O
What was measured:
[1] = NCI Yeast Anticancer Drug Screen. Data for the mlh1 strain (AID 171);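 note: 0% = growth of vehicle-treated control cultures of the same strain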; conditions: S. cerevisiae mlh1 strain growth inhibition, stronger effect = higher value
Outline: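 Steps: expose the defined-mutant yeast strain to compound; expose a parallel culture to vehicle; measure growth; express compound effect as inhibition relative to the vehicle culture.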

[2] = NCI Yeast Anticancer Drug Screen. Data for the sgs1 strain (AID 173);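 note: 0% = growth of vehicle-only control cultures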; conditions: S. cerevisiae sgs1 mutant, stronger effect = higher value
Outline: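 Treat defined-mutant yeast with compound; measure growth; calculate inhibition relative to vehicle-treated cells.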

[3] = NCI Yeast Anticancer Drug Screen. Data for the mlh1 rad18 strain (AID 175); conditions: S. cerevisiae mlh1 rad18 strain growth inhibition, stronger effect = higher value
Outline: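 Test agents were incubated with a yeast strain of defined genotype (DNA damage repair defect). Inhibition of growth was derived by comparison with vehicle-exposed cultures.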

[4] = NCI Yeast Anticancer Drug Screen. Data for the rad18 strain (AID 177); conditions: S. cerevisiae rad18 mutant growth inhibition, stronger effect = higher value
Outline: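 A genetically defined yeast mutant impaired in DNA damage repair was treated with test compounds, then its growth was measured against cultures receiving vehicle alone.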

[5] = NCI Yeast Anticancer Drug Screen. Data for the rad52 strain (AID 147);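 note: 0% = growth of vehicle-treated control cultures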; conditions: S. cerevisiae rad52 mutant growth inhibition, stronger effect = higher value
Outline: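 Screen used a yeast mutant impaired in DNA repair. After compound exposure, growth was measured. Values reflect inhibition compared with vehicle-treated cells.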

[6] = NCI Yeast Anticancer Drug Screen. Data for the wt1 strain (AID 149);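 note: 0% = growth of vehicle-treated wt1 cultures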; conditions: S. cerevisiae wt1 strain (SPY 50644) growth inhibition, stronger effect = higher value
Outline: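 Using yeast strain wt1, compound-induced growth inhibition was determined against vehicle-treated cultures.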

[7] = NCI Yeast Anticancer Drug Screen. Data for the rad50EPP+ strain (AID 151);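 note: 0% = growth of vehicle-treated control cultures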; conditions: S. cerevisiae rad50 mutant strain, stronger effect = higher value
Outline: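 Exposing the rad50EPP+ strain to each compound, growth was compared with vehicle-only cultures to give inhibition.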

[8] = NCI Yeast Anticancer Drug Screen. Data for the rad50 strain (AID 155);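 note: 0% = growth of vehicle-only cultures of the same strain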; conditions: S. cerevisiae rad50 strain growth inhibition, stronger effect = higher value
Outline: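 Relative growth inhibition (compound vs vehicle) was measured in yeast with a defined repair-gene alteration.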

[9] = NCI Yeast Anticancer Drug Screen. Data for the mec2-1 strain (AID 157); conditions: S. cerevisiae mec2-1 strain, stronger effect = higher value
Outline: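 Readout is yeast growth inhibition, normalised to vehicle-treated controls, in the mec2-1 strain exposed to compound.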

[10] = NCI Yeast Anticancer Drug Screen. Data for the sgs1 mgt1 strain (AID 161);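 note: 0% = growth of cultures given vehicle only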; conditions: S. cerevisiae sgs1 mgt1 strain, stronger effect = higher value
Outline: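 Compounds are added to genetically altered yeast, and growth is compared with cultures given vehicle alone to give percent inhibition.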

[11] = NCI Yeast Anticancer Drug Screen. Data for the CLN2oe strain (AID 163);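 note: 0% = growth of vehicle-only control cultures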; conditions: S. cerevisiae CLN2oe strain, stronger effect = higher value
Outline: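 Values reflect how much compound exposure reduced yeast growth, referenced to vehicle-exposed cells. Assay organism is a strain with a defined genetic change affecting cell-cycle control.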

[12] = NCI Yeast Anticancer Drug Screen. Data for the cln2 rad14 strain (AID 165);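 note: 0% = growth equal to vehicle treated cultures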; conditions: S. cerevisiae cln2 rad14 strain, stronger effect = higher value
Outline: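 Relative to vehicle controls, growth inhibition of compound-treated cln2 rad14 yeast was recorded.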

[13] = NCI Yeast Anticancer Drug Screen. Data for the bub3 strain (AID 167); conditions: S. cerevisiae bub3 mutant strain, stronger effect = higher value
Outline: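 Screening used yeast with an engineered genetic alteration affecting cell cycle control. Compound-exposed cultures were compared with vehicle cultures, and reduced growth was taken as inhibition.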

[14] = NCI Yeast Anticancer Drug Screen. Data for the wt2 strain (AID 169);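 note: 0% = growth of vehicle-treated yeast cultures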; conditions: S. cerevisiae wt2 strain growth inhibition, stronger effect = higher value
Outline: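 Values express reduction in yeast growth under compound treatment, referenced to vehicle-treated cells.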

[15] = at 5.0 µM (retest, dose inferred, filed as 0.5)
[16] = at 50.0 µM (retest, dose inferred, filed as 5.0)

Measured: growth inhibition

COc1ccc2[nH]c3c(C)c4cc[n+](C)cc4c(C)c3c2c1
inactive: [1]; at 1.2 µM 34% and 19% | [1]; at 3.7 µM 34% and 35% | [1]; at 11.0 µM 41% | [1]; at 33.0 µM 56% | [2]; at 1.2 µM 18% and 25% | [2]; at 3.7 µM 32% and 39% | [2]; at 11.0 µM 51% and 42% | [2]; at 33.0 µM 42% and 52% | [3]; [15] 23% and 19% | [3]; [16] 52% and 32% | [3]; at 50.0 µM 56.5% | [4]; at 1.2 µM 23% and 27% | [4]; at 3.7 µM 40% and 35% | [4]; at 11.0 µM 38% | [4]; at 33.0 µM 45% and 44%
50% (inactive) and 82% (active): [2]; at 100.0 µM
46% (inactive) and 77% (active): [1]; at 100.0 µM
41% (inactive) and 82% (active): [4]; at 100.0 µM

Cc1c2oc3c(C)ccc(C(=O)N[C@@H]4C(=O)N[C@H](C(C)C)C(=O)N5CCC[C@H]5C(=O)N(C)CC(=O)N(C)[C@@H](C(C)C)C(=O)O[C@H]4C)c3nc-2c(C(=O)N[C@@H]2C(=O)N[C@H](C(C)C)C(=O)N3CCC[C@H]3C(=O)N(C)CC(=O)N(C)[C@@H](C(C)C)C(=O)O[C@H]2C)c(N)c1=O (I: [aThr][dV]P[Sar][NMeV] / II: [aThr][dV]P[Sar][NMeV]; ester I:1-I:C, II:1-II:C; linker I:N-II:N via Actinocin(9to1))
active: [5]; at 11.0 µM 85% | [5]; at 33.0 µM 96% | [5]; at 100.0 µM 98% | [6]; at 33.0 µM 95% | [6]; at 100.0 µM 95% | [7]; at 11.0 µM 94% | [7]; at 33.0 µM 97% | [7]; at 100.0 µM 99% | [8]; at 11.0 µM 92% | [8]; at 33.0 µM 98% | [8]; [16] 98% | [8]; at 50.0 µM 91.2% | [8]; at 100.0 µM 99% | [9]; at 11.0 µM 84% | [9]; at 33.0 µM 97% | [9]; [16] 99% | [9]; at 50.0 µM 93% | [9]; at 100.0 µM 98% | [10]; [16] 97% | [10]; at 50.0 µM 92.5% | [11]; at 11.0 µM 94% | [11]; at 33.0 µM 97% | [11]; at 100.0 µM 99% | [12]; [16] 92% | [12]; at 50.0 µM 89.3% | [13]; at 11.0 µM 90% | [13]; at 33.0 µM 96% | [13]; [16] 96% | [13]; at 50.0 µM 92% | [13]; at 100.0 µM 98% | [14]; at 11.0 µM 91% | [14]; at 33.0 µM 98% | [14]; at 100.0 µM 99% | [1]; at 11.0 µM 94% | [1]; at 33.0 µM 98% | [1]; at 100.0 µM 99% | [2]; at 11.0 µM 91% | [2]; at 33.0 µM 97% | [2]; at 100.0 µM 99% | [3]; [16] 98% | [3]; at 50.0 µM 90.5% | [4]; at 11.0 µM 92% | [4]; at 33.0 µM 96% | [4]; at 100.0 µM 98%
inactive: [5]; at 1.2 µM 5% | [5]; at 3.7 µM 38% | [6]; at 1.2 µM 0% | [6]; at 3.7 µM 19% | [6]; at 11.0 µM 58% | [7]; at 1.2 µM 2% | [7]; at 3.7 µM 53% | [8]; at 1.2 µM 9% | [8]; at 3.7 µM 59% | [8]; [15] 65% | [9]; at 1.2 µM 1% | [9]; at 3.7 µM 29% | [9]; [15] 53% | [10]; [15] 24% | [11]; at 1.2 µM 8% | [11]; at 3.7 µM 32% | [12]; [15] 34% | [13]; at 1.2 µM 3% | [13]; at 3.7 µM 28% | [13]; [15] 24% | [14]; at 1.2 µM 0% | [14]; at 3.7 µM 26% | [1]; at 1.2 µM 2% | [1]; at 3.7 µM 28% | [2]; at 1.2 µM 3% | [2]; at 3.7 µM 30% | [3]; [15] 61% | [4]; at 1.2 µM -2% | [4]; at 3.7 µM 18%

From PubChem BioAssay (NCI)
